Assay [1] is described as follows: yeast TOR pathway RPL19A-GFP modulators, primary screen, cell-based, S. cerevisiae, multiplex flow cytometry (AID 1862; in the data active = percent of DMSO control GFP below about 86%;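 also: lower values mimic rapamycin by blocking the RPL19A rise seen in DMSO cells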). Particulars: S. cerevisiae RPL19A-GFP strain, flow cytometry fluorescence, 3 h; at 10 µM; stronger effect = lower value. On the technique in general: A flow cytometer gives signals particle by particle.
The nature of assay [2]: modulators of MEP2-GFP levels in yeast, primary screen, S. cerevisiae, multiplex flow cytometry (AID 1867;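 active = GFP response, as percent of the DMSO control, above the screen-wide mean plus 3 SD, about 139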;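 also: median GFP channel fluorescence of barcode-gated MEP2-GFP cells measured by flow cytometry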). Particulars: S. cerevisiae MEP2-GFP strain, 3 h, at 10 µM, stronger effect = higher value.
A short description of assay [3]: modulators of CIT2-GFP expression in yeast, primary screen, S. cerevisiae, GFP fusion, multiplex flow cytometry (AID 1870;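 active = percent response above a set limit, the screen-wide mean plus 3 SD, cut at about 130% in these data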;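 also: barcoded CIT2-GFP strain pooled with four other GFP strains with rapamycin as positive control; median GFP fluorescence per well over plate mean of DMSO wells so 100% = DMSO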). Particulars: 3 h, at 10 µM, stronger effect = higher value.
Assay [4] in a line: modulators of LAP4-GFP expression in yeast, primary screen, S. cerevisiae, multiplex flow cytometry (AID 1873;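 active = GFP signal, as percent of the solvent control, above the screen mean plus 3 SD, about 149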). Particulars: 3 h, at 10 µM, stronger effect = higher value.
Assay [5] can be described thus: modulators of AGP1-GFP expression in yeast TOR pathway, primary screen, cell-based, multiplex flow cytometry, S. cerevisiae (AID 1887;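 active = GFP signal above the screen-wide mean plus 3 SD, that is over about 124.5% of the solvent control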;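 also: AGP1-GFP fusion strain of S. cerevisiae within a five-strain barcoded multiplex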). Particulars: 3 h, at 10 µM, stronger effect = higher value.
Assay [6] is described as follows: inhibitors of CD8+ T cell-vesicle binding, pilot screen, LFA-1/ICAM-1 modulator project, MLPCN validation set, flow cytometry (AID 2523;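 active = response below a set limit, under 55% cells CD8-positive and vesicle-bound, and CD8 cells' 90th-percentile brightness under 279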;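 as to vesicle binding response: mean PE anti-B7-1 fluorescence of CD8+ cells relative to row control; 100% = QL9-loaded vesicles with DMSO vehicle in the same plate row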). Particulars: 2C mouse CD8+ T cells, at 7 µM, stronger effect = lower value; double positive events: measured here: CD8+/vesicle+ event percentage.
The target of assay [7] is Integrin beta-1 (Homo sapiens) + Integrin alpha-4 (Homo sapiens) (UniProt P13612+P05556). The assay can be described thus: inhibition of HUTS-21 binding to VLA-4, pilot screen, VLA-4 allosteric modulator project, U937 cells, HUTS-21 mAb, flow cytometry, validation set (AID 2674;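 active = inhibition above 50%, about 3 SD of the validation set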;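 also: antibody binding induced by the VLA-4 ligand LDV present at three times its Kd; 0% = LDV ligand with antibody and no compound and 100% = antibody without LDV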). Particulars: HUTS-21 LIBS mAb binding, at 6.7 µM, stronger effect = higher value.
Assay [8] is described as follows: superoxide lowering in aged yeast cells, pilot screen, validation compound set (AID 2706;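 active = superoxide response below 65% of plate, a cut near 3 SD across the whole screen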;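 also: yeast exposed to compound for one week at 30 degrees C before staining; 100% = mean of all compound wells on the same plate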). Particulars: S. cerevisiae aging, superoxide DHE fluorescence; at 10 µM; stronger effect = lower value.
The target in assay [9] is Beta-adrenergic receptor kinase 1 (Homo sapiens) (UniProt P25098). As to the kind of experiment: GRK2 binders displacing RNA aptamer, biochemical, validation, human GRK2, bead flow cytometry (AID 488806;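 active = aptamer binding inhibition above 30%, about 3 SD of noise from non-fluorescent compounds; inactive = inhibition at or below 30%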). Particulars: bead-bound GRK2, FAM-aptamer displacement, at 10 µM, stronger effect = higher value.
Beta-adrenergic receptor kinase 1 (Homo sapiens), sequence (P25098 whole entry, looked up): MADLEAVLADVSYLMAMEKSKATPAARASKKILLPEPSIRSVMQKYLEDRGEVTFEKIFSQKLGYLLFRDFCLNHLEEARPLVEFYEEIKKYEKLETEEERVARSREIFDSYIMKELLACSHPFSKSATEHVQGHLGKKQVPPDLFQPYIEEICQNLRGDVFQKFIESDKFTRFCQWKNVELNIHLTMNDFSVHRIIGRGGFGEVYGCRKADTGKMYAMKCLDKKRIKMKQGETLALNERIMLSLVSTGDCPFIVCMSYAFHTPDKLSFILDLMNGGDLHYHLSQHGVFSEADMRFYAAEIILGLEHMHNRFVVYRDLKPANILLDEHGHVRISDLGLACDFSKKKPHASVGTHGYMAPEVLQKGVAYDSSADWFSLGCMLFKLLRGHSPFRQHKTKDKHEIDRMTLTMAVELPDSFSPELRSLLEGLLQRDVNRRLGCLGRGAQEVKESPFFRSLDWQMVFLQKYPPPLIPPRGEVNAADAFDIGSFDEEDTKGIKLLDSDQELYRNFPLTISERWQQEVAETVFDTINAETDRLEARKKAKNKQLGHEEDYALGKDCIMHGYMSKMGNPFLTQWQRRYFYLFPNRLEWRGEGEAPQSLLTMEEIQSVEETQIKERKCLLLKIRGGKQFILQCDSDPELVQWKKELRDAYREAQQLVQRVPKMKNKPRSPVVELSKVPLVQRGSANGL
Assay [10] concerns the target Beta-2 adrenergic receptor (Homo sapiens) (UniProt P07550). As to the kind of experiment: beta2AR agonists driving receptor internalization, pilot screen, cell-based, FAP fluorogen, flow cytometry, validation set (AID 504459;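 active = percent response above 42, roughly 3 SD of non-fluorescent test compounds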;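 also: agonist-driven loss of surface beta2AR via internalization measured by FAP dye flow cytometry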). Particulars: Am2.2-beta2AR cells, FAP surface receptor flow cytometry; at 10 µM; stronger effect = higher value.
Assay [11] concerns the target AP-2 complex subunit beta (Homo sapiens) (UniProt P63010). The assay can be described thus: inhibitors of arrestin peptide binding to AP2, pilot screen, biochemical, validation set, GST-AP2 beads, flow cytometry (AID 504541;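 active = inhibition above 54%, about 3 SD of non-fluorescent compounds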;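 also: AP2 carries R879A mutation and is captured from E. coli lysate; bead-bound FITC arrestin peptide fluorescence measuring arrestin peptide binding to AP2; 0% = DMSO wells and 100% = excess unlabeled arrestin peptide control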). Particulars: FITC arrestin peptide, at 10 µM, stronger effect = higher value.
The nature of assay [12]: yeast V-ATPase proton transport modulators, S. cerevisiae, pHLuorin, HTS validation (AID 504600; in the data active = response above about 15%;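 also: plate controls were DMSO for no effect and reference compound for full effect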). Particulars: S. cerevisiae pHLuorin cytosolic pH, at 10 µM, stronger effect = higher value.
For assay [13], the system named is anti-desmoglein-3 scFv antibody binding to human DSG3. As to the kind of experiment: inhibitors of anti-DSG3 scFv binding to DSG3, pilot screen, biochemical, validation compound set, bead-based, flow cytometry (AID 588368;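 active = binding below the plate cutoff, the plate median minus 3 SD, with a reading above zero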;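 also: signal is the median channel fluorescence of bead-bound GFP antibody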). Particulars: Protein G beads, DSG3-Fc, scFv-GFP binding, at 10 µM, stronger effect = lower value.
The subject of assay [14] is Botulinum neurotoxin type F light chain protease (Clostridium botulinum). As to the kind of experiment: Botulinum neurotoxin type F light chain protease inhibition, multiplex microsphere flow cytometry, validation set (AID 588459). Particulars: multiplex microsphere protease substrate cleavage assay, at 10 µM, stronger effect = higher value.
Assay [15] deals with Botulinum neurotoxin type A (Clostridium botulinum) (UniProt P0DPI0). The assay can be described thus: BoNT/A light chain protease inhibitors, biochemical, multiplex microsphere flow cytometry, validation set (AID 588460). Particulars: at 10 µM, stronger effect = higher value.
Botulinum neurotoxin type A (Clostridium botulinum), sequence (P0DPI0 whole entry, looked up): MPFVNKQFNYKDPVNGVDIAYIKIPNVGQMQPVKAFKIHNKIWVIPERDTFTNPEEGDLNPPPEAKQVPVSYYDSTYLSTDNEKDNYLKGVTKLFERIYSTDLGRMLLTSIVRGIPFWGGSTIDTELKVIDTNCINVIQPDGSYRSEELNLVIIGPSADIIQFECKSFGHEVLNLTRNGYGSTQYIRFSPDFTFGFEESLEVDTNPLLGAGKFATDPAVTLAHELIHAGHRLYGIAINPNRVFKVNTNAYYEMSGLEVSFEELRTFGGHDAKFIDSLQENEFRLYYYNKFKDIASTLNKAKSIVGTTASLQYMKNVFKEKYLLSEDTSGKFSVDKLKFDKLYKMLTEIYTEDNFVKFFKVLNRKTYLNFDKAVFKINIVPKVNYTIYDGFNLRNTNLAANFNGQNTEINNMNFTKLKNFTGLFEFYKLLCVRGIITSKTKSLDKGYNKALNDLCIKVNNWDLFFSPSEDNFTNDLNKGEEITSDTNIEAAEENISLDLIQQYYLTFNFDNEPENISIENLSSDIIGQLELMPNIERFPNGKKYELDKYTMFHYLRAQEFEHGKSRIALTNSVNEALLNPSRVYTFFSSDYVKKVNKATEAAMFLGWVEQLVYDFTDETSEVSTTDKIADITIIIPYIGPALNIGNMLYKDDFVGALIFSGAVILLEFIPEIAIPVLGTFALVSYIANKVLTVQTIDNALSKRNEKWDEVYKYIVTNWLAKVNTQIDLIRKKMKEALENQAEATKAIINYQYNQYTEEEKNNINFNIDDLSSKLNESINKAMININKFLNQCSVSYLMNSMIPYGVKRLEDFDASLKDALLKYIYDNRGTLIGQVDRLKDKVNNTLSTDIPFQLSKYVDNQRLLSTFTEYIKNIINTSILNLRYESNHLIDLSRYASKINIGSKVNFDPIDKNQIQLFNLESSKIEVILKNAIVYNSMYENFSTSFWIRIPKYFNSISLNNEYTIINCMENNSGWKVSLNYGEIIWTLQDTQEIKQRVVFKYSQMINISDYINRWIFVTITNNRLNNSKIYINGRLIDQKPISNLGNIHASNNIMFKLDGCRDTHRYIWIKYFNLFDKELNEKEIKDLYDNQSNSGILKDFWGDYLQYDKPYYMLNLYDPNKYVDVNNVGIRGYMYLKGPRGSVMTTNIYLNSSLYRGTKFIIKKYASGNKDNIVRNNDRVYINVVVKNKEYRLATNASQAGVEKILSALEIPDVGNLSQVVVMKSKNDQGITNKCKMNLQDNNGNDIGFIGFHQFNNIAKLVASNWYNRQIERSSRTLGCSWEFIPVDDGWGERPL
Assay [16] deals with Lethal factor (Bacillus anthracis) (UniProt P15917). The assay can be described thus: Lethal factor protease inhibitors, Bacillus anthracis, multiplex microsphere cleavage assay, validation set (AID 588461). Particulars: flow cytometry, at 10 µM, stronger effect = higher value.
Lethal factor (Bacillus anthracis), sequence (P15917 whole entry, looked up): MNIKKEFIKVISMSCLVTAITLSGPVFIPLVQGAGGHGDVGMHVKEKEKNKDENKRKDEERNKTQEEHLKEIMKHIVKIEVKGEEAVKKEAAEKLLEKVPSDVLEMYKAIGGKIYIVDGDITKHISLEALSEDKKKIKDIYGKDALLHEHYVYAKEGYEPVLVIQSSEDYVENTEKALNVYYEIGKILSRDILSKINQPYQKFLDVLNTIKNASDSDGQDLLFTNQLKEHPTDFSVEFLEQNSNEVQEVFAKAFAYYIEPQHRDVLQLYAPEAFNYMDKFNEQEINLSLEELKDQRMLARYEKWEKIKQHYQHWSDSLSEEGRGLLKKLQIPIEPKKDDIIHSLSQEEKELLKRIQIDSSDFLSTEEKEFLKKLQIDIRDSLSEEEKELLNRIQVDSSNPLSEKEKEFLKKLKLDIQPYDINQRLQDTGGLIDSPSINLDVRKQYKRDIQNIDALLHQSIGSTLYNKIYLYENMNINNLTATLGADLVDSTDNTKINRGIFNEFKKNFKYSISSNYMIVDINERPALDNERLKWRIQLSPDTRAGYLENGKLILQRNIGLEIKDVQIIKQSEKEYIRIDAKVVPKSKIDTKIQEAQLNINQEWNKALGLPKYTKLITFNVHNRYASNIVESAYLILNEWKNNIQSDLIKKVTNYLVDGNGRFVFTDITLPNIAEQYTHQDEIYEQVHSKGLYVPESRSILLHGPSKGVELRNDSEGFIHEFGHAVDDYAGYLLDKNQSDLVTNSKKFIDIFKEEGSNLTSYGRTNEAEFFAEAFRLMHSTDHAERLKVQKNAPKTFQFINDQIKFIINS
Assay [17] can be described thus: inhibitors of fungal efflux pumps CDR1, CDR2, MDR1, pilot screen, validation compound set, multiplex, phenotypic (AID 588506;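 active = efflux inhibition above 0.42, the validation set average plus 4 SD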;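 also: Nile Red retained in cells so higher fluorescence means more efflux inhibition; 0 = negative control wells and 1 = enniatin B 25 µM full block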). Particulars: S. cerevisiae pump-expressing triplex, Nile Red efflux flow cytometry; at 10 µM; stronger effect = higher value.
Assay [18] deals with ATP-binding cassette sub-family B member 6 (Homo sapiens) (UniProt Q9NP58). As to the kind of experiment: ABCB6 transporter inhibitors, pilot screen, K562-ABCB6 cells, flow cytometry, validation set (AID 588550;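 active = inhibition above the screen-wide mean plus 3 SD, about 51%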;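 also: 0% = DMSO wells and 100% = benzethonium chloride 70 µM positive control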). Particulars: K562-ABCB6 porphyrin accumulation, 1 h, at 10 µM, stronger effect = higher value.
ATP-binding cassette sub-family B member 6 (Homo sapiens), sequence (Q9NP58 whole entry, looked up): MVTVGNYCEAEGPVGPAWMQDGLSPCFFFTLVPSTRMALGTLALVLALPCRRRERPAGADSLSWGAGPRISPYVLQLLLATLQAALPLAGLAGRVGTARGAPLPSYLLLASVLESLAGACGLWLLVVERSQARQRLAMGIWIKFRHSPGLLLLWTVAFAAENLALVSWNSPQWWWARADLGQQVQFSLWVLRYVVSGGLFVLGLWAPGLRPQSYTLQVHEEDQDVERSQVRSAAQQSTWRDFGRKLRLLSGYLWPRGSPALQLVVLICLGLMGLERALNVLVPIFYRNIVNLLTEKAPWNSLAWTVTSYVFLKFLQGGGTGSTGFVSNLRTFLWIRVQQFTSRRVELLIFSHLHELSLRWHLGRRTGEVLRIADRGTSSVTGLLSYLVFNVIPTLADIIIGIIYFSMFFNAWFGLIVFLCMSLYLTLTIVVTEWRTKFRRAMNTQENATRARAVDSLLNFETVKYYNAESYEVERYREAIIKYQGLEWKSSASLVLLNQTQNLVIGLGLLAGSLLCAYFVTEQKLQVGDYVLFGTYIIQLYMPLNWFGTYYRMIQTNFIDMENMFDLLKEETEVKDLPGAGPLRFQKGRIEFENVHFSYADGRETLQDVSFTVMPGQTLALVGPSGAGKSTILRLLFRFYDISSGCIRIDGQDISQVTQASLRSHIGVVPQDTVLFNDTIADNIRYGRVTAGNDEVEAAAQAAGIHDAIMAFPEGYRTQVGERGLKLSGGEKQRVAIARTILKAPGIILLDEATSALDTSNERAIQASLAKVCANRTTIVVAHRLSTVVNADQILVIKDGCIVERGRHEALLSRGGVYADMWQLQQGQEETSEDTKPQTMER
Assay [19] in a line: promoters of myeloid differentiation in arrested cells, primary screen, cell-based, GFP/MAC1 double positive, flow cytometry, validation set (AID 588685;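 active = differentiation response of at least 50%, scaled between solvent and reference control, from cells with both markers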;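 also: compound exposure lasts four days before antibody staining and flow analysis; 0% = DMSO wells and 100% = 5 µM fulvestrant positive control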). Particulars: ER-HoxA9 marrow cells, stronger effect = higher value.

Results filed as inconclusive are left out. Calls of active or inactive are those of the source. Unless noted, no rule for the calls is given here.

Usually inhibition stands for the change of the read-out against control, counted positive when it falls.

Beta-2 adrenergic receptor (Homo sapiens), sequence (P07550 whole entry, looked up): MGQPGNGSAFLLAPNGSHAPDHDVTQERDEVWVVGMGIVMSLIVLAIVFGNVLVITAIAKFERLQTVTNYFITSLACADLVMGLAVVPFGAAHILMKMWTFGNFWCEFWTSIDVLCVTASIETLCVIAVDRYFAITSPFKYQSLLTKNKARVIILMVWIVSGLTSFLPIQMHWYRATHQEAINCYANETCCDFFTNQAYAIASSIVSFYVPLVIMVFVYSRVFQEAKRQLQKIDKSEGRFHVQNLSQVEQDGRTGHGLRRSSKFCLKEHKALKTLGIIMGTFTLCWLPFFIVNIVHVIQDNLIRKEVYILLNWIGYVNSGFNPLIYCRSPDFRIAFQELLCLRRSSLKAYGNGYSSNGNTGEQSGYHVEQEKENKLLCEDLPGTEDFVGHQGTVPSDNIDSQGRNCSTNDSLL
AP-2 complex subunit beta (Homo sapiens), sequence (P63010 whole entry, looked up, one chain of several): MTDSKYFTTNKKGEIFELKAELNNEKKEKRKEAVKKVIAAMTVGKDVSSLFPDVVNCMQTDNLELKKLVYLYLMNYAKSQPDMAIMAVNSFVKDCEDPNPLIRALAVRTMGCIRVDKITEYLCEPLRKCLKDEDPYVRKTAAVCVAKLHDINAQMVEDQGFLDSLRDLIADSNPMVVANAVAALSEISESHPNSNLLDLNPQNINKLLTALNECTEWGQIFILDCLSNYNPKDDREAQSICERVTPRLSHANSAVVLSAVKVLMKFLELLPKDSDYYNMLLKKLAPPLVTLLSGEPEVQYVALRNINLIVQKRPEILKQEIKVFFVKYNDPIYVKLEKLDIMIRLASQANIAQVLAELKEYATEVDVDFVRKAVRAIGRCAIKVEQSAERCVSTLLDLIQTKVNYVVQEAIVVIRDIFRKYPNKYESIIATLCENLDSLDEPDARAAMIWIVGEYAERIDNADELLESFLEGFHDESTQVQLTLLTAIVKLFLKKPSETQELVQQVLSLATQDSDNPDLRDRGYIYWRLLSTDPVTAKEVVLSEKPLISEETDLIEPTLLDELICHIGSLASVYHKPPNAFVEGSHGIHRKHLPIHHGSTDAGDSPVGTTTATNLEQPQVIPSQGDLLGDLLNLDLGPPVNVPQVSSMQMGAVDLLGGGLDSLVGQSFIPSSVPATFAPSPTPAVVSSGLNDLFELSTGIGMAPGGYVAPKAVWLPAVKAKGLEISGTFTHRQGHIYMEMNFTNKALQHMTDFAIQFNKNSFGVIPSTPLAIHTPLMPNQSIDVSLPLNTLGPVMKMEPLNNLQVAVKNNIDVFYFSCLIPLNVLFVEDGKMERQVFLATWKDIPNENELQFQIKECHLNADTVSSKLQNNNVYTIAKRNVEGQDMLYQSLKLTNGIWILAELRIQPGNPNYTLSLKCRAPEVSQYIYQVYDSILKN

Take `O=C1NCCN2CCCC12` (centres undefined): the percent of DMSO control GFP in assay [1] was 100% (inactive). In addition, the GFP response vs DMSO in assay [2] was 99.7% (inactive); in [4], 93.7% (inactive). In addition, the percent response of DMSO control in assay [3] was 102% (inactive). Also, the GFP response, % of DMSO in assay [5] was 102% (inactive). Moreover, the double positive events in [6] was found to be 58.7%. Besides, the vesicle binding response in assay [6] is 108% (inactive). Also, the inhibition in [7] was 12.3% (inactive); in assay [11], 4.79% (inactive); in [14] it was -0.2% (inactive); in [15] it was -0.6% (inactive); in assay [16] it was 5.9% (inactive); in assay [18] it was 21% (inactive). Besides, the superoxide response (% of plate) in [8] was 92.8% (inactive). Further, the aptamer binding inhibition in assay [9] is 0% (inactive). Further, the response is 0.01% (inactive) in assay [10] and 113% (active) in assay [12]. Further, the binding (% of control) in assay [13] is 101% (inactive). For the same molecule, the efflux inhibition (fraction of control) in [17] is -0.09 (inactive). In assay [19], the differentiation response was -11.9% (inactive).
For `CN1C2CCC1CC(OC(=O)c1ccc(Cl)cc1)C2` (centres undefined), the percent of DMSO control GFP in [1] was 99.9% (inactive). Further, the GFP response vs DMSO in assay [2] is 98.5% (inactive); in [4] it was 119% (inactive). Also, the percent response of DMSO control in [3] is 98.6% (inactive). For the same molecule, the GFP response, % of DMSO in assay [5] was 108% (inactive). In assay [6], the double positive events came to 62.2%. Also, the vesicle binding response in assay [6] was 228% (inactive). In addition, the inhibition in assay [7] is 11.9% (inactive); in assay [11] it was -3.16% (inactive); in assay [14] it was 0% (inactive); in assay [15], -1.9% (inactive); in assay [16], -2.9% (inactive); in [18], 4% (inactive). Also, the superoxide response (% of plate) in [8] is 99.6% (inactive). Also, in [9], the aptamer binding inhibition was -1% (inactive). The response is -2.49% (inactive) in assay [10] and 2.46% (inactive) in assay [12]. In [13], the binding (% of control) is 99.5% (inactive). In assay [17], the efflux inhibition (fraction of control) is -0.03 (inactive). Further, in assay [19], the differentiation response was -13.6% (inactive).
As for `COP(=O)(OC)C(O)C(Cl)(Cl)Cl` (centres undefined), the percent of DMSO control GFP in assay [1] is 103% (inactive). Moreover, the GFP response vs DMSO was 98.3% (inactive) in [2] and 99.9% (inactive) in assay [4]. The percent response of DMSO control in assay [3] was 102% (inactive). The GFP response, % of DMSO in assay [5] was 102% (inactive). For the same molecule, the double positive events in [6] was determined as 62.8%. For the same molecule, in assay [6], the vesicle binding response was 230% (inactive). Further, the inhibition in assay [7] is 9.92% (inactive); in assay [11] it was -9.07% (inactive); in [14] it was -1% (inactive); in assay [15], -0.6% (inactive); in assay [16], -2.9% (inactive); in assay [18], -2% (inactive). For the same molecule, in [8], the superoxide response (% of plate) was 94.8% (inactive). Also, the aptamer binding inhibition in assay [9] was 3% (inactive). The response in assay [10] was -7.88% (inactive); in assay [12] it was 0.81% (inactive). For the same molecule, the binding (% of control) in [13] is 97.9% (inactive). Further, the efflux inhibition (fraction of control) in assay [17] was -0.17 (inactive). Further, the differentiation response in [19] is 12.9% (inactive).
On to `C[C@]12CCC(=O)C=C1CC[C@@H]1[C@@H]2CC[C@]2(C)C(=O)CC[C@@H]12`, for which the percent of DMSO control GFP in assay [1] is 97.6% (inactive). In addition, the GFP response vs DMSO in assay [2] is 95.1% (inactive); in assay [4] it was 106% (inactive). Also, the percent response of DMSO control in [3] was 80.3% (inactive). In addition, the GFP response, % of DMSO in assay [5] was 84.2% (inactive). Also, the double positive events in [6] amounted to 66.1%. For the same molecule, the vesicle binding response in [6] is 210% (inactive). Also, the inhibition in [7] was 1.62% (inactive); in [11] it was -7.92% (inactive); in assay [14], -2.7% (inactive); in assay [15], -2.1% (inactive); in [16], -3.5% (inactive); in assay [18], 9% (inactive). In addition, in assay [9], the aptamer binding inhibition was 1% (inactive). The response in assay [10] was -0.98% (inactive); in assay [12], -1.25% (inactive). In addition, the binding (% of control) in [13] is 99.8% (inactive). Moreover, in assay [17], the efflux inhibition (fraction of control) is 0.05 (inactive). In [19], the differentiation response was 11% (inactive).

These data come from PubChem BioAssay.
